From ChEMBL document CHEMBL1157539, “Thousands of chemical starting points for antimalarial lead identification” (Nature, 2010)

The molecules below were run on Plasmodium falciparum (assay: GSK_TCMDC: Inhibition of Plasmodium falciparum 3D7 in whole red blood cells, using parasite LDH activity as an index of growth. Test compounds present at 2uM).
Assay type: functional

SMILES	Inhibition [%]
O=C(CCCCCNC(=O)c1ccc(O)c(-c2ccc(Cl)c(Cl)c2)c1)NCCN1CCCC1	90
Clc1cc2c(Nc3ccc(Oc4ccccc4)cc3)ccnc2cc1-c1ccc(CNCCN2CCOCC2)o1	100
COc1cc(C(=O)NC2CC(C)(C)N(C)C(C)(C)C2)ccc1-c1cc2cc(Cl)c(Cl)cc2[nH]1	89
CCc1cn(CCOC)c2ccc(C(=O)N[C@@H](Cc3ccccc3)[C@H](O)CNC(C)(C)CCCC(C)C)cc12.O=CO	98
O=C(/C=C/c1ccc(Cl)c(Cl)c1)NCCCCCN1CCC(CCNC(=O)/C=C/c2ccccc2F)CC1	94
COc1ccc(NC(=O)C2c3ccccc3C(=O)N(C3CCCC3)C2c2cccs2)c(OC)c1 (stereo unspecified)	84
Cc1ccc2[nH]ncc2c1N(CC1CCCCC1)c1ccnc(Nc2ccc(OCC(O)CN3CC=CCC3)cc2)n1.O=CO (stereo unspecified)	100
CNC(=N)c1ccc(NC(=O)Nc2ccc(C(=N)NC)cc2)cc1.Cl	84
Cc1ccc(CNc2cc(C(F)(F)F)nc(-c3ccc(S(C)(=O)=O)cc3)n2)cc1	89
CN1CCN(Cc2ccc(-c3cc4nccc(Nc5ccc(Oc6ccccc6)cc5)c4cc3Cl)o2)CC1	100
OCc1ccc2nc3c(cc2c1)-c1cccc2cccc-3c12	96
O=C(NC1CC1)c1ccc(N2CCC(COc3cccc(F)c3)CC2)nc1	89
O=C(/C=C/c1ccc(Cl)c(Cl)c1)NC1CCC(CN2CCC(c3cc4ccccc4[nH]3)CC2)CC1 (stereo unspecified)	96
Cc1cccc2nc(-c3cccc(-c4cccc(CNCC5CCCO5)c4)c3)[nH]c12.O=C(O)C(F)(F)F (stereo unspecified)	100
Fc1ccc(-c2nc(NCc3cccc(C(F)(F)F)c3)nn2-c2cccc(C(F)(F)F)c2)cc1C(F)(F)F	90
Fc1ccc(Nc2ccnc3cc(I)ccc23)c(Cl)c1	95
O=C(/C=C/c1ccc(Cl)c(Cl)c1)NCCCCCN1CCC(NC(=O)Nc2cccc(Cl)c2Cl)CC1	100
CCOC(=O)c1ccc(COc2ccc(C)nc2)cc1	100
O=C(NC1CC1)c1ccc(Cn2c(SCc3cccc([N+](=O)[O-])c3)nc3ccccc3c2=O)cc1	91
O=C(c1ccc(Cl)cc1Cl)N1CCCC(C(F)(F)F)C1 (stereo unspecified)	95
CC(C)CCN1CCCN(Cc2cccc(NC(=O)c3ccc(Cl)c(Cl)c3)c2)CC1.O=C(O)C(F)(F)F	92
Br.CCOC(=O)c1c(CNc2ccncc2)n(C)c2cc(Br)c(OC(C)=O)cc12	96
O=C(/C=C/c1ccccc1Cl)Nc1ccc(Br)c(OCCN2CCN(CCN3CCOCC3)CC2)c1.O=C(O)C(=O)O	98
Cc1nc(-c2ccc(C#N)cc2)sc1C(=O)NCCCCN1CCC(c2ccc3c(c2OCCO)CCCC3)CC1.Cl	99
Oc1ccc(CCNc2nc(NCc3ccccc3-c3ccc(C(F)(F)F)cc3)nc(N3CCNCC3)n2)cc1	97
Cc1cccn2c(=O)c3cc(C(=O)NC4CCCCC4)c(=N)n(CCCn4ccnc4)c3nc12	100

These molecules were tested on Plasmodium falciparum (assay: GSK_TCMDC: Inhibition of Plasmodium falciparum Dd2 in whole red blood cells, using parasite LDH activity as an index of growth. Test compounds present at 2uM).
Assay type: functional

SMILES	Inhibition [%]
CC(=O)c1ccc(-c2cccc3c(CC(=O)Nc4ccc5nccc(N6CCN(C)CC6)c5c4)cccc23)cc1	96
O=C(Nc1ccccc1)N(Cc1cccc(-c2ccc(CNCc3ccc4c(c3)OCO4)cc2)c1)C1CCN(Cc2ccccc2)CC1.O=C(O)C(F)(F)F	82
Cc1cc(CNCCCCCCCNCc2ccc(-c3ccccc3)cc2)ccc1O	6
O=C1NC(=S)N/C1=C/C=C/c1ccc([N+](=O)[O-])o1	30
COc1cccc2sc(N3CCN(C(=O)c4ccc([N+](=O)[O-])o4)CC3)nc12	67
Cc1cc(NC(=O)Nc2ccc3nccc(N4CCN(C)CC4)c3c2)ccc1Br	100
CCCCN1CCN(CCCNc2c3ccccc3nc3ccccc23)CC1.Cl	70
c1ccc2c(NCCc3c[nH]cn3)c3ccccc3nc2c1	0
COc1ccc(C2SCC(=O)N2CCc2ccc(OC)c(OC)c2)cc1 (stereo unspecified)	2
Cl.c1cc(CNC2Cc3ccccc3C2)cc(-c2cnc(N3CCNCC3)nc2)c1	65
CS(=O)(=O)c1ccc(CNCc2ccc(-c3ccc(-c4nc5cc(F)ccc5[nH]4)s3)cc2)cc1.O=C(O)C(F)(F)F	97
COc1ccc(-c2ccc3c(-c4cccc(S(C)(=O)=O)c4)cnc(N)c3c2)cc1	12
CCCC(C(=O)OCCN(CC)CC)(c1ccc(Cl)cc1)c1ccc(Cl)cc1.Cl	87
Oc1cc(Nc2ccnc3cc(-c4cccc(CN5CCOCC5)c4)ccc23)c(F)cc1Cl	89
O=C(CCCCCNC(=O)c1ccc(O)c(-c2ccc(Cl)c(Cl)c2)c1)NCCN1CCCC1	2
Clc1cc2c(Nc3ccc(Oc4ccccc4)cc3)ccnc2cc1-c1ccc(CNCCN2CCOCC2)o1	89
COc1cc(C(=O)NC2CC(C)(C)N(C)C(C)(C)C2)ccc1-c1cc2cc(Cl)c(Cl)cc2[nH]1	36
CCc1cn(CCOC)c2ccc(C(=O)N[C@@H](Cc3ccccc3)[C@H](O)CNC(C)(C)CCCC(C)C)cc12.O=CO	98
O=C(/C=C/c1ccc(Cl)c(Cl)c1)NCCCCCN1CCC(CCNC(=O)/C=C/c2ccccc2F)CC1	1
COc1ccc(NC(=O)C2c3ccccc3C(=O)N(C3CCCC3)C2c2cccs2)c(OC)c1 (stereo unspecified)	54

SMILES	Inhibition [%]
Cc1ccc2[nH]ncc2c1N(CC1CCCCC1)c1ccnc(Nc2ccc(OCC(O)CN3CC=CCC3)cc2)n1.O=CO (stereo unspecified)	79
CNC(=N)c1ccc(NC(=O)Nc2ccc(C(=N)NC)cc2)cc1.Cl	71
Cc1ccc(CNc2cc(C(F)(F)F)nc(-c3ccc(S(C)(=O)=O)cc3)n2)cc1	72
CN1CCN(Cc2ccc(-c3cc4nccc(Nc5ccc(Oc6ccccc6)cc5)c4cc3Cl)o2)CC1	99
OCc1ccc2nc3c(cc2c1)-c1cccc2cccc-3c12	0
O=C(NC1CC1)c1ccc(N2CCC(COc3cccc(F)c3)CC2)nc1	88
O=C(/C=C/c1ccc(Cl)c(Cl)c1)NC1CCC(CN2CCC(c3cc4ccccc4[nH]3)CC2)CC1 (stereo unspecified)	0
Cc1cccc2nc(-c3cccc(-c4cccc(CNCC5CCCO5)c4)c3)[nH]c12.O=C(O)C(F)(F)F (stereo unspecified)	99
Fc1ccc(-c2nc(NCc3cccc(C(F)(F)F)c3)nn2-c2cccc(C(F)(F)F)c2)cc1C(F)(F)F	58
Fc1ccc(Nc2ccnc3cc(I)ccc23)c(Cl)c1	24
O=C(/C=C/c1ccc(Cl)c(Cl)c1)NCCCCCN1CCC(NC(=O)Nc2cccc(Cl)c2Cl)CC1	35
CCOC(=O)c1ccc(COc2ccc(C)nc2)cc1	0
O=C(NC1CC1)c1ccc(Cn2c(SCc3cccc([N+](=O)[O-])c3)nc3ccccc3c2=O)cc1	65
O=C(c1ccc(Cl)cc1Cl)N1CCCC(C(F)(F)F)C1 (stereo unspecified)	47
CC(C)CCN1CCCN(Cc2cccc(NC(=O)c3ccc(Cl)c(Cl)c3)c2)CC1.O=C(O)C(F)(F)F	13
Br.CCOC(=O)c1c(CNc2ccncc2)n(C)c2cc(Br)c(OC(C)=O)cc12	93
O=C(/C=C/c1ccccc1Cl)Nc1ccc(Br)c(OCCN2CCN(CCN3CCOCC3)CC2)c1.O=C(O)C(=O)O	91
Cc1nc(-c2ccc(C#N)cc2)sc1C(=O)NCCCCN1CCC(c2ccc3c(c2OCCO)CCCC3)CC1.Cl	10
Oc1ccc(CCNc2nc(NCc3ccccc3-c3ccc(C(F)(F)F)cc3)nc(N3CCNCC3)n2)cc1	53
Cc1cccn2c(=O)c3cc(C(=O)NC4CCCCC4)c(=N)n(CCCn4ccnc4)c3nc12	8
